Assay [1] has as its system Plasmodium falciparum Sir2 (PF13_0152, Sir2A). The assay is described as follows: pfSir2 binders on small-molecule microarrays, primary screen, biochemical, small-molecule microarray, 635 nm fluorescence (AID 1098).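 Note: score merges spot fluorescence intensity with its signal-to-noise ratio.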 Conditions: small-molecule microarray binding, fluorescence 635 nm; higher = more signal.
The nature of assay [2]: small-molecule microarray binders of probe aDKK1, primary screen, biochemical, biotinylated probe, 635/667 nm fluorescence (AID 1099).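 Note: score merges 667nm spot fluorescence with signal to noise across triplicate slides.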 Conditions: higher = more signal.
The nature of assay [3]: small-molecule microarray binders of probe aCHRDL2, primary screen, biochemical, biotinylated probe, 635/667 nm fluorescence (AID 1100). Conditions: higher = more signal.
Assay [4] in a line: splicing luciferase reporter signal modulators, primary screen, spliceosome inhibition project, cell-based, HEK293, splice +/- reporter (AID 1101).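 Note: HEK293 cells carrying a splicing-competent luciferase reporter gene; test concentration not given here.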 Conditions: luminescence, 24 h, higher = more signal, called active from +8 up or from −8 down. For orientation: Reporter assays use an easily measured gene product as a stand-in for the process of interest.
Assay [5] concerns the target Fibroblast growth factor 10 (Homo sapiens) (UniProt O15520). As to the kind of experiment: FGF10 binders on small-molecule microarrays, primary screen, biochemical, small-molecule microarray, 635 nm fluorescence (AID 1102). Conditions: FGF10 binding, fluorescence 635 nm, higher = more signal.
Assay [6] has as its system glycogen synthase kinase-3 (GSK3A per assay name; protocol says GSK3B). The assay is described as follows: GSK3 binders on small-molecule microarrays, primary screen, biochemical, small-molecule microarray, 635 nm fluorescence, GSK3A (AID 1103). Note: the record names both GSK3A and GSK3B. Conditions: small-molecule microarray binding, fluorescence 635 nm; higher = more signal.
In assay [7] the target is Epidermal growth factor receptor (Homo sapiens) (UniProt P00533). As to the kind of experiment: EGFR binders on small-molecule microarrays, primary screen, biochemical, small-molecule microarray, 635 nm fluorescence (AID 1104).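 Note: score merges 667 nm emission intensity with spot signal to noise over triplicate slides.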 Conditions: EGFR binding, higher = more signal.
The target of assay [8] is Follistatin-related protein 3 (Homo sapiens) (UniProt O95633). The assay is described as follows: FSTL3 binders on small-molecule microarrays, primary screen, biochemical, small-molecule microarray, 635 nm fluorescence (AID 1105).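 Note: score merges emission near 667 nm and signal to noise per printed spot across three slides.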 To be noted: FSTL3 binding, higher = more signal.
The target of assay [9] is Dickkopf-related protein 1 (Homo sapiens) (UniProt O94907). As to the kind of experiment: DKK1 binders on small-molecule microarrays, primary screen, biochemical, small-molecule microarray, 635 nm fluorescence scan (AID 1106).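 Note: score merges emission near 667 nm with signal to noise over three replicate slides.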 To be noted: DKK1 binding, higher = more signal.
The test system of assay [10] is Inhibin beta A chain (activin A). The assay is described as follows: INHBA (activin A) binders on microarrays, primary screen, biochemical, small-molecule microarray, 635 nm fluorescence scan (AID 1107).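 Note: mouse activin A protein probed at 4.33 µg/mL on printed slides; score merges bound-protein fluorescence near 667 nm with spot signal-to-noise.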 To be noted: small-molecule microarray binding, higher = more signal.
For assay [11], the system named is Human papillomavirus type 1a protein E7 (residues 44-93). The assay is described as follows: HPV1a E7 fragment binders on microarrays, primary screen, biochemical, small-molecule microarray, residues 44-93, 635 nm fluorescence (AID 1108).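 Note: E7 fragment applied at 1 µg/mL in TBST for 1 h at 4 C; score combines spot fluorescence with its signal to noise ratio.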 Conditions: small-molecule microarray binding, fluorescence 635 nm; higher = more signal.
Assay [12] can be described thus: modulators of HCV replicon luciferase signal, primary screen, HCV replication inhibitor project, Huh7 cells, luciferase reporter (AID 1109).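 Note: huh7 hepatoma cells harbouring a luciferase neomycin HCV replicon reporter; luciferase luminescence as measure of HCV replicon replication; test concentration not given here.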 To be noted: 48 h, higher = more signal. Background: Replicon systems follow genome replication, usually without infectious particles.
Assay [13] addresses Left-right determination factor 2 (Homo sapiens) (UniProt O00292). The assay is described as follows: LEFTY2 binders on small-molecule microarrays, primary screen, biochemical, small-molecule microarray, 635 nm fluorescence scan (AID 1110). Conditions: LEFTY2 binding, higher = more signal.
The target in assay [14] is Calmodulin-1 (Homo sapiens) (UniProt P0DP23). The assay is described as follows: CALM1 binders on microarrays, EGTA buffer, profiling panel, biochemical, small-molecule microarray, Cy5-labelled CALM1 (AID 1111).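 Note: labelled calmodulin applied in Tris saline Tween buffer holding calcium plus EGTA and DTT.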 To be noted: Cy5-CALM1 binding fluorescence, higher = more signal.
For assay [15] the target is unchanged. The assay is described as follows: calcium-bound CALM1 binders on microarrays, profiling panel, artefact control for SMM control-protein annotation, biochemical, small-molecule microarray, Cy5-labelled CALM1, plus calcium (AID 1112).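 Note: score merges spot fluorescence with signal to noise from triplicate slides.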 To be noted: Cy5-CALM1 binding fluorescence, higher = more signal.
Assay [16] can be described thus: small-molecule microarray binders of probe aWnt5a, primary screen, biochemical, biotinylated probe, 635/667 nm fluorescence (AID 1113).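 Note: score merges 667 nm fluorescence intensity with signal-to-noise per printed feature.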 Conditions: higher = more signal.
Assay [17] in a line: small-molecule microarray binders of probe aShh, primary screen, biochemical, biotinylated probe, 635/667 nm fluorescence (AID 1114).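 Note: probe is biotin-labelled aShh protein from a stem cell growth factor screen; measures binding of labelled protein to compounds printed on the slide; score merges feature fluorescence at 667 nm with signal-to-noise.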 To be noted: higher = more signal.
Assay [18] in a line: small-molecule microarray binders of probe aNog, primary screen, biochemical, biotinylated probe, 635/667 nm fluorescence (AID 1115).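 Note: probe is biotinylated aNog protein used at 0.15 µg/mL for 1 h at 4 C; z-score combines 667 nm fluorescence of each spot with its signal to noise.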 Conditions: higher = more signal.
The target of assay [19] is Torsin-1A-interacting protein 1 (Homo sapiens) (UniProt Q5JTV8). The assay is described as follows: LAP1 binders from COS7 cell lysate, primary screen, small-molecule microarray, 635/667 nm fluorescence (AID 1116). To be noted: COS7-hLAP1 lysate binding, 635 nm fluorescence, higher = more signal.
Assay [20] has as its target Alpha-bungarotoxin (Bungarus multicinctus) (UniProt P60615). The assay is described as follows: alpha-bungarotoxin binders on microarray, profiling panel, artefact control for SMM control protein annotation, biochemical, small-molecule microarray, Alexa647 label, 635/667 nm fluorescence (AID 1117). To be noted: alpha-BTX-A647 binding fluorescence, higher = more signal.

This note sets out measurements from PubChem BioAssay.

SMILES strings stand for the structures. Values joined by “and” are separate entries in the source; they are usually repeats but may differ in a detail not shown here. Equal values may be shown once. Active and inactive are the calls of the source.

Left-right determination factor 2 (Homo sapiens), sequence (O00292 whole entry, looked up): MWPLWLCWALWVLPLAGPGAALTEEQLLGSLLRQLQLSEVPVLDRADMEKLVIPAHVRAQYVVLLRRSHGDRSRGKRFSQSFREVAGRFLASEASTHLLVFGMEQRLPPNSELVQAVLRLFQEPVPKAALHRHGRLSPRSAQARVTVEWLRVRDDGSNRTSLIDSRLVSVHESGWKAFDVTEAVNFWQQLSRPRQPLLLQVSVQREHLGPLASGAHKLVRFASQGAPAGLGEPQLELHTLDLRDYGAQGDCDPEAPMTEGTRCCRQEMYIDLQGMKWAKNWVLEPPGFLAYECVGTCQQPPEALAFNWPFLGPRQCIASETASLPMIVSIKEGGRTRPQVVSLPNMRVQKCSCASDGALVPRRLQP
Epidermal growth factor receptor (Homo sapiens), sequence (P00533 whole entry, looked up): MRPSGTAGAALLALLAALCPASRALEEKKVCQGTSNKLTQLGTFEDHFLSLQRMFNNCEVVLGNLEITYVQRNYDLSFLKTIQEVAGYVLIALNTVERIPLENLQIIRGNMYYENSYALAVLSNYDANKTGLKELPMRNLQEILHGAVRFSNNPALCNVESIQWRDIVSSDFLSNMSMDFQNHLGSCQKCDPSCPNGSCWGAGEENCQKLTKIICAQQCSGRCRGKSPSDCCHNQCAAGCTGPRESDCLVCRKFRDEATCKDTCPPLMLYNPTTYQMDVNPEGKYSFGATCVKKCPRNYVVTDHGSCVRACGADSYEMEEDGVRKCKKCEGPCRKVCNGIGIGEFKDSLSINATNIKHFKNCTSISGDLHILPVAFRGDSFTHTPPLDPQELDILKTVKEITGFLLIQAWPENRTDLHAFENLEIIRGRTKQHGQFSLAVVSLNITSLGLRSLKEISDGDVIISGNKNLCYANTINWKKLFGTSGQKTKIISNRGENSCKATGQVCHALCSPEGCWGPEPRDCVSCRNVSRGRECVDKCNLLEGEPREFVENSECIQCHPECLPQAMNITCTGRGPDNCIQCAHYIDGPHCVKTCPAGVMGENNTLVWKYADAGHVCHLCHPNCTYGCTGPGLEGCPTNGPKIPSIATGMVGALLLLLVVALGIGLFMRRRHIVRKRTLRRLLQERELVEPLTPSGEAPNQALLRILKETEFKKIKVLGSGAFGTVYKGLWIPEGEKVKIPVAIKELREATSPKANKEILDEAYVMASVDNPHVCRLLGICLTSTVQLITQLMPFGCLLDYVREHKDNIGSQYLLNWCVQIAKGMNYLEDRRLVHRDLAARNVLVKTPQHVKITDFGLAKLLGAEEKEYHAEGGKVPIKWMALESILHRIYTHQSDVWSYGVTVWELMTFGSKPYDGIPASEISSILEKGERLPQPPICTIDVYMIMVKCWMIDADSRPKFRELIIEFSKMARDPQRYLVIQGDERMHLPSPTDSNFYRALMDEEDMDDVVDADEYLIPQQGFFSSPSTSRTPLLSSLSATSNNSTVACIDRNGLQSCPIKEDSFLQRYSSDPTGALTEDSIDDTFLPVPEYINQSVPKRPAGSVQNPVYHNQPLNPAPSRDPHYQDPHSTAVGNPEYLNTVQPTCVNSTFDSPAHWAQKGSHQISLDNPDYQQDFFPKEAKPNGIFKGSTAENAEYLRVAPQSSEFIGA
Alpha-bungarotoxin (Bungarus multicinctus), sequence (P60615 whole entry, looked up): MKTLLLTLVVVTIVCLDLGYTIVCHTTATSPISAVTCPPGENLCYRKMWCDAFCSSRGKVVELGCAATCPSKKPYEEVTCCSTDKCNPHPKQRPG
Torsin-1A-interacting protein 1 (Homo sapiens), sequence (Q5JTV8 whole entry, looked up): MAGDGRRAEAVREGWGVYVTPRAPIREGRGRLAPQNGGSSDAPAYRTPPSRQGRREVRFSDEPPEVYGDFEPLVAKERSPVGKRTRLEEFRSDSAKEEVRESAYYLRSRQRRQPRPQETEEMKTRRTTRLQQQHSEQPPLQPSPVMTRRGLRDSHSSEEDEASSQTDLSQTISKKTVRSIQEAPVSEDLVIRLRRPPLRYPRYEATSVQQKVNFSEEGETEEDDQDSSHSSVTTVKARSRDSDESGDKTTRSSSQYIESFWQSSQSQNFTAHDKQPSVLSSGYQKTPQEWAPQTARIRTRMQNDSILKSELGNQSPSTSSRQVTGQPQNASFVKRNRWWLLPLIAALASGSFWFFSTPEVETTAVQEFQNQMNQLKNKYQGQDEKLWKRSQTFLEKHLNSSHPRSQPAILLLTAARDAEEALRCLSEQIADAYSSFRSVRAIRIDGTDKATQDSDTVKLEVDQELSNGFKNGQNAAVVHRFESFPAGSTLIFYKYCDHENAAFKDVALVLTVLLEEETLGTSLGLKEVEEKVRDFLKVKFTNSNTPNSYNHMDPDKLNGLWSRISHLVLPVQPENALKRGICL
Dickkopf-related protein 1 (Homo sapiens), sequence (O94907 whole entry, looked up): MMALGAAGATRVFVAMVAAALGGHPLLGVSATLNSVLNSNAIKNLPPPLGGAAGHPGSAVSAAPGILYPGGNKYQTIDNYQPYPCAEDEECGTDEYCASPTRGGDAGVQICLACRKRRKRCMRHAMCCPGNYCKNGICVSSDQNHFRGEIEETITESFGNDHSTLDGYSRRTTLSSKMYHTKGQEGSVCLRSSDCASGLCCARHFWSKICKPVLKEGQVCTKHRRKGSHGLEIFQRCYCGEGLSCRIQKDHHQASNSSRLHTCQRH
Fibroblast growth factor 10 (Homo sapiens), sequence (O15520 whole entry, looked up): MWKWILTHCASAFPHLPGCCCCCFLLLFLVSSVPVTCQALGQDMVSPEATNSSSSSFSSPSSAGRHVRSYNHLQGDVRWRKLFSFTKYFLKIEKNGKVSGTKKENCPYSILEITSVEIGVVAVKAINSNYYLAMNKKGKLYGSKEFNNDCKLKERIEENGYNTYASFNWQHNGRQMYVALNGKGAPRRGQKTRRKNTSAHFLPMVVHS
Follistatin-related protein 3 (Homo sapiens), sequence (O95633 whole entry, looked up): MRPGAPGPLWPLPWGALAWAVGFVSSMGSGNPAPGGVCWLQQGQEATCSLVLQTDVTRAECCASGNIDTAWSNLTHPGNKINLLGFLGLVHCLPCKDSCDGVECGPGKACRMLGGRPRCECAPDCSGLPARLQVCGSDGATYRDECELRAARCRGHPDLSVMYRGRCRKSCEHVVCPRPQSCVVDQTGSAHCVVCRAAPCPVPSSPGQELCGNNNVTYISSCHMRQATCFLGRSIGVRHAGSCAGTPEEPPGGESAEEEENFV

For the compound `COC(=O)C1=C(C)N(Cc2ccccc2)C2=C3C(=O)N(c4ccccc4)C(=O)[C@@H]3[C@@](O)(C(=O)OC)C(=O)N2[C@@H]1c1ccccc1`, the composite z-score in assay [1] was -0.0191 and 0.501; in assay [2], -0.0254 and -0.186; in assay [3] it was -0.914 and -0.616; in assay [5], 1.17 and 0.553; in assay [6], 0.387 and 0.542; in assay [7] it was 0.566 and 0.369. For the same compound, the composite z-score in assay [8] was 0.802 and 0.527; in assay [9] it was 0.603 and 0.58; in assay [10], -0.042 and -0.581; in assay [11] it was -0.996 and 0.49; in [13], 0.269 and 0.49; in assay [14] it was -0.101 and -0.0398. Further, the composite z-score in [15] is -0.65 and -0.381; in assay [16] it was -0.124 and -0.0405; in [17], 0.151 and 0.318; in [18], 0.0954 and -0.43; in [19] it was 0.792 and 1.32; in assay [20], 0.231 and 1.87. Further, the z-score in assay [4] is 0.0988 (inactive) and -2.38 (inactive); in assay [12] it was -0.0822 and -0.147.
With `CCC[C@@H]1C[C@@]1(CCC)[C@@H](NC(=O)c1ccc(-c2ccccc2)cc1)c1cccc(Cl)c1`, the composite z-score in assay [1] was 1.21 and 0.366; in assay [2], 1.34 and 0.898; in assay [3], 1.09 and 1.13; in assay [5], -0.592 and 0.143; in assay [6] it was -0.826 and -0.349; in [7] it was -0.346 and 0.0087. The composite z-score in assay [8] is -0.46 and -0.339; in assay [9], -0.0916 and -0.455; in assay [10], 1.53 and 0.896; in assay [11] it was -0.802 and 0.457; in assay [13], -0.307 and -0.135; in assay [14] it was -1.57 and 0.535. Moreover, the composite z-score was -1.45 and 0.215 in assay [15]; 0.874 and 0.103 in [16]; 2.27 and -0.138 in [17]; 2.75 and 0.507 in assay [18]; 0.415 and 0.868 in assay [19]; -0.899 and -0.0107 in assay [20]. Further, the z-score is -3.74 (inactive) and -1.69 (inactive) in assay [4]; -2.13 and -2.05 in assay [12].
On to `CC(C)OC(=O)C=C1C[C@@H](c2ccccc2)O[C@@H](c2ccccc2)O1`, for which the composite z-score in assay [1] is 0.733 and 1.54; in assay [2], 0.164 and 0.272; in assay [3], 0.0614 and 0.847; in assay [5] it was 1.45 and 1.42; in assay [6], 1.34 and 1.31; in assay [7], 0.65 and 0.664. The composite z-score in assay [8] is 1.44 and 1.41; in [9], 0.527 and 0.481; in [10] it was -0.0632 and 1.05; in assay [11], 1.48 and 1.45; in assay [13], 0.826 and 0.795; in assay [14], 0.056 and 1.23. Further, the composite z-score was -0.147 and -0.505 in [15]; 0.166 and 0.0915 in [16]; -0.185 and 0.131 in assay [17]; 0.286 and 0.403 in assay [18]; 1.3 and 1.28 in assay [19]; 1.03 and 1.75 in assay [20]. Moreover, the z-score in assay [4] is 0.0661 (inactive) and 2.56 (inactive); in assay [12], -2.1 and -1.36.
Take `Cc1ccc(S(=O)(=O)N[C@@H]2COC(=O)CC=C[C@@H](C)[C@@H]3C=C[C@H](O)[C@@H](COC(=O)CC=C[C@H]2C)O3)cc1`: the composite z-score in assay [1] is 0.527 and 0.241; in assay [2] it was -0.553 and -0.331; in [3], -1.15 and -0.466; in assay [5], 0.606 and 0.174; in assay [6], 0.126 and 0.233; in [7], 0.884 and 0.383. Also, the composite z-score is 1.08 and 0.451 in assay [8]; 1.13 and 0.389 in assay [9]; 1.03 and -0.134 in assay [10]; -0.813 and -0.0304 in [11]; 1.21 and 0.343 in [13]; -0.657 and -0.267 in [14]. The composite z-score in [15] is -1.1 and -0.778; in [16], -0.172 and -0.0044; in assay [17] it was -0.0977 and -0.0035; in assay [18], -0.0965 and -0.116; in [19], 0.11 and 0.433; in [20], -0.268 and 0.391. In addition, the z-score is -0.371 (inactive) and -1.35 (inactive) in assay [4]; -0.606 and -1.32 in assay [12].
